# TGFb inhibitor = inhibitors of TGF-b signaling; HepG2 CAGA-GFP TGF-b/SMAD3 reporter, GFP fluorescence, 18 h; TGF-beta stimulated, 500 pg/mL final; Potency, µM (highest dose often 46.1 µM), usual class: inhibitors; actives 1.2% (n = 410,000); AID 588855; further: nearly all actives have a fitted effect of over 65% in size
#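 HEPG2 CAGA-GFP reporter cells (1000/well, DMEM with 1% FBS) received compounds, then recombinant TGF-beta at 500 pg/mL final for 18 hours at 37 degrees C. Per-cell GFP summed per well was normalised to unstimulated and stimulated DMSO controls before curve fitting.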
# HepG2 tox = kills HepG2 cells in TGF-b inhibitor counter-screen; HepG2 CAGA-GFP viability, ATP luminescence, 18 h; Potency, µM (series often up to 46.1 µM), actives largely listed as cytotoxic; actives 0.76% (n = 410,000); AID 588856
#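 HepG2 CAGA-GFP cells (1000/well, DMEM with 1% FBS) received compound, then TGF-beta at 500 pg/mL final, and were incubated 18 hours at 37 degrees C. Viability was read by CellTiter-Glo luminescence. Media-only wells were set as complete cell-killing and DMSO as no toxicity.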
# ATXN2 expr inh = reduces ATXN2 reporter expression in HEK-293 cells. HEK-293 ATXN2-luciferase reporter, luminescence, 24 h. Potency, µM (series often up to 57 µM), most hits filed as inhibitors. actives 0.72% (n = 360,000); further: nearly all actives have a fitted effect of over 55% in size
#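 qHTS (up to 57 uM final) was run with 24 h compound exposure of reporter cells at 37 °C. Each well was multiplexed: SteadyGlo luminescence measured ATXN2-luciferase expression after a fluorogenic Gly-Phe-AFC viability readout (25 uM final).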
# LDHA inh = blocks human lactate dehydrogenase A; actives 0.15% (n = 480,000); P00338; purified LDHA, NADH/diaphorase-resazurin fluorescence; active compounds read low; activity change, % (values are at about 110 or 230 µM); in the data active means activity change below about -30%; inconclusive means mostly about -25% to -30%
#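 Remaining NADH was detected by diaphorase (0.133 mg/mL) converting 37 µM resazurin to fluorescent resorufin, read at 0 and 20 minutes. The preceding 5-minute room-temperature reaction used 2 nM LDHA, 0.2 mM sodium pyruvate and 0.06 mM NADH at pH 7.4.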
# IDH1 R132H inh = human IDH1 R132H inhibition. IDH1-R132H enzyme, NADPH consumption, diaphorase/resazurin fluorescence. Potency, µM (series often up to 76.6 µM), hits mostly inhibitors. actives 0.093% (n = 390,000). AID 602179; further: nearly all actives have a fitted effect of over 65% in size
# Target sequence (O75874 whole entry R132H, stated change not applied): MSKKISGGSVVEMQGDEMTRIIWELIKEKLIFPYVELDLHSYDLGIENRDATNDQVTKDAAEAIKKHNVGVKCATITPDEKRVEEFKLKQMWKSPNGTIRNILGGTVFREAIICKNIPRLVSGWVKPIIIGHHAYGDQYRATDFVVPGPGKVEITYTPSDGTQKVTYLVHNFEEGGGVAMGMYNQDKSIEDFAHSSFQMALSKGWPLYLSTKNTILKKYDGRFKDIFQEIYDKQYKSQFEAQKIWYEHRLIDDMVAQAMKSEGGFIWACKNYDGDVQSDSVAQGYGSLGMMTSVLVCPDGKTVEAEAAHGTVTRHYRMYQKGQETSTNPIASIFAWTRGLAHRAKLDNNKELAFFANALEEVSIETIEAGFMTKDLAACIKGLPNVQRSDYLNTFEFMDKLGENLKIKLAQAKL
#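 IDH1-R132H (0.5 ug/mL) preincubated 30 min with compound, then NADPH (0.016 mM) and alpha-KG (2 mM) added; 80 min at RT, pH 7.5. Remaining NADPH coupled via diaphorase/resazurin to fluorescence (540/590 nm); concentration-response curves normalized to no-enzyme control.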
# S2 tox = viability counter-screen for ATXN expression inhibitors | S2 cells (HEK-293 line with an ATXN2-luciferase reporter) viability, CellTiter-Fluor protease fluorescence, 24 h | Potency, µM (titrated, usually from 56.7 µM), actives largely listed as cytotoxic | actives 0.49% (n = 400,000) | AID 651635; further: nearly all actives have a fitted effect of over 40% in size
# Numbers stand for hits; - = inactive; ? = inconclusive; . = no result shown; ! = not active in a repeat. Most compounds without a hit are left out; they make up all but 2.2% or so of the library. Unless noted, the call rests on the fitted dose curve; in most records, active means well fitted curve in the direction sought with a large enough effect; inconclusive means small, poorly fitted or top-dose-only effect, or another doubt; inactive means no such curve, though single readings can be large; an effect the other way counts as inactive or inconclusive.
SMILES,TGFb inhibitor,HepG2 tox,ATXN2 expr inh,LDHA inh,IDH1 R132H inh,S2 tox
COc1ccc(Cl)cc1NC(=O)CCN1C(=O)C2CC=CCC2C1=O (configuration not stated),-,-,-,-,-,-
O=S1(=O)CCOC[C@H](CC2CCCCC2)N1Cc1cccc(C(F)(F)F)c1,?,13µM!,-,-,-,-
COc1cccc(OC)c1C(=O)NNC(=O)c1cccc(COc2ccc3c(c2)CCC3)c1,-,-,5.6µM,-,-,-
N#Cc1c(Nc2ccccc2)c(C=O)c[nH]c1=O,-,-,-,-,-,-
COc1cc(OC)c(/C=C/c2ccc3ccccc3n2)c(OC)c1,?,-,.,.,.,.
N#C/C(=N\Nc1ccc(Cl)cc1)C(=O)c1ccccc1,?,-,?,-,-,?
CCN(CC)CCCN=C1N[C@@H](c2cccc(C(F)(F)F)c2)C(C(=O)OC)=C(C)N1CC,?,-,?,?,-,22µM
Cn1cccc1C(=O)c1cccc([N+](=O)[O-])c1,-,-,-,-,-,-
CC1CCN(S(=O)(=O)c2ccc(C(=O)Nc3sc4c(c3C(N)=O)CC(C)(C)NC4(C)C)cc2)CC1,-,-,.,-,-,.
Cc1onc(-c2ccccc2)c1CNS(=O)(=O)c1ccccc1,-,11.2µM,-,-,-,-
COc1cc2nc(N3CCN(c4cc(C)ccc4C)CC3)nc(N)c2cc1OC,?,11µM,?,-,-,.
C[C@@H]1CN([C@@H](C)CO)C(=O)CCCn2nncc2CO[C@H]1CN(C)S(=O)(=O)c1ccc(Oc2ccccc2)cc1,-,-,-,-,-,-
CC(=O)c1ccc(N2CCN(C(=S)Nc3ccccc3C(F)(F)F)CC2)cc1,?,-,?,-,-,-
CNC(=O)c1ccc(N2C(=S)N(c3cnc(C#N)c(C(F)(F)F)c3)C(=O)C23CCC3)cc1F,.,.,13.7µM,.,.,.
Nc1c(C(=O)CSc2nncn2-c2ccccc2)c(=O)[nH]c(=O)n1C1CC1,-,-,-,-,-,-
CCc1cccc(C)c1Nc1c(-c2ccc(SC)cc2)nc2sccn12,20µM,-,.,-,?,.
C[C@@H](NC(=O)c1coc(=O)c(Br)c1)c1ccccc1,?,13µM,?,-,-,?
S=C(NCCc1ccccc1)Nc1nccs1,-,-,-,-,-,-
O=C(/C(N=Nc1cccc(C(F)(F)F)c1)=C(/O)c1cccs1)C(F)(F)F,12.6µM,-,?,-,-,?
Cc1cccc(-c2nc(CC(=O)NC3CCCC(C(F)(F)F)C3)cs2)c1 (configuration not stated),.,.,.,-,.,.
O=C(NCc1nc2ccccc2[nH]1)C1=C[C@H](c2ccc(Br)cc2)C[C@H](OCc2ccc(CO)cc2)O1,-,-,-,-,-,?
Cc1ccc(NC(=O)c2ccc(NCCN)c([N+](=O)[O-])c2)cc1Cl,?,18µM,-,-,-,-
COc1ccc(CC2C(=O)Nc3ccc(Br)cc32)cc1OC (configuration not stated),-,16µM,.,-,-,.
COc1ccc(N(Cc2ccccc2)C(=O)CSc2nnc(Cn3nnc4ccccc43)o2)cc1,-,-,?,-,-,-
O=C(CCl)NCCCN(C(=O)C(Cl)Cl)c1ccc([N+](=O)[O-])cc1,?,13µM,.,-,-,32µM
SMILES,TGFb inhibitor,HepG2 tox,ATXN2 expr inh,LDHA inh,IDH1 R132H inh,S2 tox
C[C@@]12C(C[C@H](O)[C@@]34C[C@@H](CCC13)[C@@H](CO)C4=O)[C@](C)(C(=O)O)CC[C@@H]2O (some centres not stated),-,-,-,-,.,-
CCOC(=O)c1cnc(-c2cccc(OC)c2)[nH]c1=O,-,-,-,-,-,-
O=C1OCC2=C1C(c1ccc(F)cc1)c1cc3c(cc1N2)OCO3 (configuration not stated),?,-,?,-,-,?
O=C(CCl)Nc1ccc(N=Nc2ccccc2)cc1,?,22.4µM,.,-,-,20µM
CCN1CCN(c2ccc(S(=O)(=O)N3CCCCC3)cc2NC(=O)Cc2ccc(Cl)c(Cl)c2)CC1,16µM,18µM,-,-,-,-
CCc1nnc(NC(=O)c2cccc(C(=O)Nc3nnc(CC)s3)n2)s1,0.25µM,-,?,-,-,?
CCn1c(-n2nc(C)c(C)c2C)nc2c1c(=O)n(Cc1ccccc1)c(=O)n2C,.,.,.,-,.,.

# From PubChem BioAssay
